# Results taken from the supplement of paper PMC12282887.
# ± gives the standard deviation of the averaged measurements.
# Tested on: E. coli BW25113 marRABp lux reporter
# Test: promoter activity interaction Z-score (Lux/OD deviation from empty-vector control); higher = stronger promoter induction by the compound
# Experimental: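 E. coli BW25113 (wild type or ΔmarA/ΔsoxS/Δrob) carrying pTU175 luxCDABE promoter reporters was grown in LB in 384-well plates at 37°C with each of 94 compounds at 4 two-fold concentrations, in biological duplicates. Luminescence and OD600 were read every 30 min for 12 h and integrated as AUC over 8 h (0-8 h WT, 1-9 h mutants). Lux AUC was divided by OD AUC; the interaction score is the residual of a Huber robust fit of each promoter against the empty-vector control, then Z-transformed per promoter.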
smiles,measurement,setting,value
CC1(C)S[C@@H]2[C@H](/N=C/N3CCCCCC3)C(=O)N2[C@H]1C(=O)O [Mecillinam],promoter activity interaction Z-score,"0.0081 µg/ml, genetic background: wild type",0.0167 ± 0.096
same,promoter activity interaction Z-score,"0.0081 µg/ml, genetic background: ΔmarA",-0.0228 ± 0.035
same,promoter activity interaction Z-score,"0.0081 µg/ml, genetic background: Δrob",0.0796 ± 0.13
same,promoter activity interaction Z-score,"0.0081 µg/ml, genetic background: ΔsoxS",-0.119 ± 0.16
same,promoter activity interaction Z-score,"0.016 µg/ml, genetic background: wild type",-0.158 ± 0.16
same,promoter activity interaction Z-score,"0.016 µg/ml, genetic background: ΔmarA",-0.0902 ± 0.12
same,promoter activity interaction Z-score,"0.016 µg/ml, genetic background: Δrob",0.334 ± 0.2
same,promoter activity interaction Z-score,"0.016 µg/ml, genetic background: ΔsoxS",-0.0159 ± 0.17
same,promoter activity interaction Z-score,"0.033 µg/ml, genetic background: wild type",0.203 ± 0.034
same,promoter activity interaction Z-score,"0.033 µg/ml, genetic background: ΔmarA",0.119
same,promoter activity interaction Z-score,"0.033 µg/ml, genetic background: Δrob",1.33
same,promoter activity interaction Z-score,"0.033 µg/ml, genetic background: ΔsoxS",0.151 ± 0.51
NCC[C@H](O)C(=O)N[C@@H]1C[C@H](N)[C@@H](O[C@H]2O[C@H](CN)[C@@H](O)[C@H](O)[C@H]2O)[C@H](O)[C@H]1O[C@H]1O[C@H](CO)[C@@H](O)[C@H](N)[C@H]1O [Amikacin],promoter activity interaction Z-score,"0.07 µg/ml, genetic background: wild type",-0.0461 ± 0.062
same,promoter activity interaction Z-score,"0.07 µg/ml, genetic background: ΔmarA",-0.273 ± 0.075
same,promoter activity interaction Z-score,"0.07 µg/ml, genetic background: Δrob",-0.255 ± 0.1
same,promoter activity interaction Z-score,"0.07 µg/ml, genetic background: ΔsoxS",-0.0126 ± 0.0034
same,promoter activity interaction Z-score,"0.15 µg/ml, genetic background: wild type",-0.123 ± 0.09
same,promoter activity interaction Z-score,"0.15 µg/ml, genetic background: ΔmarA",-0.134 ± 0.044
same,promoter activity interaction Z-score,"0.15 µg/ml, genetic background: Δrob",-0.00793 ± 0.05
same,promoter activity interaction Z-score,"0.15 µg/ml, genetic background: ΔsoxS",-0.13 ± 0.069
same,promoter activity interaction Z-score,"0.29 µg/ml, genetic background: wild type",0.0977 ± 0.14
same,promoter activity interaction Z-score,"0.29 µg/ml, genetic background: ΔmarA",0.566 ± 0.32
same,promoter activity interaction Z-score,"0.29 µg/ml, genetic background: Δrob",0.0547 ± 0.082
same,promoter activity interaction Z-score,"0.29 µg/ml, genetic background: ΔsoxS",0.193 ± 0.079
C[C@H](CCC(=O)O)[C@H]1CC[C@H]2[C@@H]3CC[C@@H]4C[C@H](O)CC[C@]4(C)[C@H]3C[C@H](O)[C@]12C [Deoxycholic acid],promoter activity interaction Z-score,"24.5 µg/ml, genetic background: wild type",-0.31 ± 0.18
same,promoter activity interaction Z-score,"24.5 µg/ml, genetic background: ΔmarA",-0.0533 ± 0.055
same,promoter activity interaction Z-score,"24.5 µg/ml, genetic background: Δrob",-0.148 ± 0.14
same,promoter activity interaction Z-score,"24.5 µg/ml, genetic background: ΔsoxS",-0.343 ± 0.17
same,promoter activity interaction Z-score,"49.1 µg/ml, genetic background: wild type",-0.0619 ± 0.22
same,promoter activity interaction Z-score,"49.1 µg/ml, genetic background: ΔmarA",-0.261 ± 0.22
same,promoter activity interaction Z-score,"49.1 µg/ml, genetic background: Δrob",-0.128 ± 0.13
same,promoter activity interaction Z-score,"49.1 µg/ml, genetic background: ΔsoxS",-0.203 ± 0.24
same,promoter activity interaction Z-score,"98.1 µg/ml, genetic background: wild type",-0.0956 ± 0.065
same,promoter activity interaction Z-score,"98.1 µg/ml, genetic background: ΔmarA",-0.111 ± 0.12
same,promoter activity interaction Z-score,"98.1 µg/ml, genetic background: Δrob",-0.283 ± 0.077
same,promoter activity interaction Z-score,"98.1 µg/ml, genetic background: ΔsoxS",-0.336 ± 0.16
same,promoter activity interaction Z-score,"196.3 µg/ml, genetic background: wild type",-0.225 ± 0.38
same,promoter activity interaction Z-score,"196.3 µg/ml, genetic background: ΔmarA",-0.118 ± 0.15
same,promoter activity interaction Z-score,"196.3 µg/ml, genetic background: Δrob",-0.197 ± 0.065
same,promoter activity interaction Z-score,"196.3 µg/ml, genetic background: ΔsoxS",-0.366 ± 0.062
